Sampled rows, rich in hits. Any-hit rate of the full collection: about 10%.
PTEN del growth: growth suppression of PTEN-null HCT116, primary screen, cell-based, CellTiter-Glo; viability, % at 10 µM; hit rate 1.2% among 140,000; HCT116 PTEN-null viability, 60 h; stronger effect = lower value;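 active = viability at or below a set limit, 4 SD under the median of all tested compounds, cut at about 3.7% in these data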;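 also: PTEN knockout HCT116 line with beta catenin targeted HCT116 as companion control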
HCT116 bCat-KO: primary screen for growth suppressors in beta-catenin knockout HCT116 cells (colon tumor, human); hit rate 1.5% among 140,000; HCT116 beta-catenin knockout viability, CellTiter-Glo, 60 h; stronger effect = lower value; AID 818, 2007; viability, % at 10 µM;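 active = viability at or under a set limit, the compound median less 4 SD, cut at about 6% in these data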;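 also: 0% = Hyamine 1622 control at 20 µM and 100% = untreated cell control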
INS promoter inh: inhibitors of insulin promoter-driven GFP, primary screen, imaging, TRM-6 cells (human fetal islet line), eGFP reporter, cell count | reporter expression induced with tamoxifen | inhibition, % at 2 µM | hit rate 0.9% among 130,000 | AID 1273, 2008;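 active = inhibition above the mean plus 3 SD, with well images judged a real hit on visual review, cut at about 60% in these data, passing the limit was not always enough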
p97 inhibitor: inhibitors of human p97 ATPase, primary screen, biochemical | inhibition, % at 8 µM | recombinant p97 ATPase, Kinase-Glo ATP luminescence, 3 h | hit rate 0.42% among 220,000 | Transitional endoplasmic reticulum ATPase (Homo sapiens), P55072; in the data active = inhibition above about 15%;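 also: 0% = DMSO vehicle and 100% = wells lacking enzyme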
ROMK primary: ROMK potassium channel modulators, primary screen, cell-based, thallium flux, MLSMR library | Tet-inducible ROMK, thallium flux fluorescence; actives lie on both sides | hit rate 2% among 130,000 | B-score at 10 µM | AID 1918, 2009;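 active = signal ratio slope over the read window, or its plate-corrected B-score, at least 3 SD from the plate mean, either direction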;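 also: B-score of the F/F0 ratio slope over 7 to 12 s after thallium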
Target sequence (P48048 whole entry, looked up): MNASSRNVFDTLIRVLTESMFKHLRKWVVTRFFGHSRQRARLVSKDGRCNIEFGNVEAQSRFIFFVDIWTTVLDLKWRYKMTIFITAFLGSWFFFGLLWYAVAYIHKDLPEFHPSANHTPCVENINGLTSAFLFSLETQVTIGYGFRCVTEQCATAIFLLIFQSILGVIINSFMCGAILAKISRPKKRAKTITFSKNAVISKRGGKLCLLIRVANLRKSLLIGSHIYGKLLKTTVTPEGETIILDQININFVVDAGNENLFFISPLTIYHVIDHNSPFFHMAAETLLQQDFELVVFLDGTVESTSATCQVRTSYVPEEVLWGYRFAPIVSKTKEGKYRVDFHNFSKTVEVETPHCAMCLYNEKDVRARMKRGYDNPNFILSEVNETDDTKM
Lmaj promast: Leishmania major promastigote growth inhibition, primary screen. Leishmania major promastigotes, resazurin fluorescence viability. inhibition, % at 10 µM. hit rate 9% among 200,000; in the data active = inhibition above about 50%;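 also: promastigotes grown with compound for 44 hours at 28 °C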
* marks the source's active call; other numbers are inactive results; nt = no result shown.

SMILES	PTEN del growth	HCT116 bCat-KO	INS promoter inh	p97 inhibitor	ROMK primary	Lmaj promast
Cc1cc(C)c([N+](=O)[O-])cc1NC(=O)CCSc1ccccc1Cl	84.0	82.4	53.2	3.7	nt	55.4*
CCC(C)(C)NC(=O)C(c1ccc(OC)cc1)N(CC1CCCO1)C(=O)CCC(=O)Nc1cc(C)on1 (centres undefined)	86.5	84.3	-53.9	-3.7	nt	-3.3
FC(F)(F)c1ccc(Cl)c(N/N=C/c2ccc(N3CCOCC3)s2)c1	78.5	87.0	-24.1	-1.6	0.342	97.6*
COc1ccc(C(CNC(=O)c2cc(SC)ccc2Cl)N(C)C)cc1 (centres undefined)	nt	nt	nt	2.2	nt	nt
NC(=O)CN1CCN(S(=O)(=O)c2ccc(Br)cc2)CC1	nt	nt	11.8	2.1	-0.27	-7.0
Cc1cc(C(=O)CCl)c(C)n1-c1c(C)n(C)n(-c2ccccc2)c1=O	nt	nt	nt	1.2	0.0931	66.6*
Nc1c(C(=O)NCCN2CCOCC2)c2nc3ccccc3nc2n1-c1ccc2c(c1)OCO2	81.4	90.5	nt	5.9	-0.647	21.6
Cn1c(-c2ccc3c(c2)OCO3)cnc1NC(=O)CCC(=O)NCCc1ccccc1	85.6	87.3	nt	-3.4	nt	-1.0
O=C(Nc1ccnc(-c2cccnc2)n1)c1cccc(Cl)c1Cl	95.9	88.4	-16.0	-6.0	nt	3.6
Cc1ccsc1/C=N/Nc1nc2ccccc2[nH]1	73.0	86.0	18.8	2.1	nt	49.7
CCn1c(SCc2ccccc2)nnc1-c1ccc(S(=O)(=O)N2CCCCC2)cc1	71.2	72.4	nt	1.1	nt	98.7*
COc1cccc(C(=O)NCCCN2CCN(CCCNC(=O)c3cccc(OC)c3)CC2)c1	100.4	93.0	-6.1	4.5	nt	-1.4
Clc1nc(-c2ccccn2)nc2scc(-c3ccccc3)c12	7.4	12.6	-33.3	7.7	-0.641	66.0*
O=C(NCc1c(Cl)cccc1Oc1ccccc1)c1ccccc1	nt	nt	nt	4.4	nt	nt
Nc1c2c(nc3sc4c(c13)CCCCC4)CCCCC2	61.6	57.6	12.1	-4.8	nt	62.5*
CCOC(=O)c1cc(C(=O)OCC)c(=O)[nH]c1N1CCCCC1	nt	nt	nt	6.6	0.451	-3.1
COc1ccc(-n2c(-c3ccccc3)c[n+]3c2CCC3)cc1	nt	nt	nt	2.4	nt	nt
O=C(N/N=C/c1ccc(Cl)cc1)c1sccc1OCc1ccc(F)cc1	5.6	6.0*	nt	5.0	nt	85.1*
Cc1ccc(-c2nnnn2-c2ccc(C)cc2)cc1	nt	nt	nt	-1.6	0.167	33.4
Cn1c(SCC(=O)N2CCCC2)nc2ccccc21	nt	nt	-13.3	5.2	0.537	0.5
Cc1ccc(S(=O)(=O)N(C)C)cc1NC(=S)NC12CC3CC(CC(C3)C1)C2	51.3	54.5	nt	-8.2	nt	77.6*
CC(=O)c1c(C)[nH]c(C(=O)CSc2nc3ccc(C)cc3[nH]2)c1C	82.8	90.3	15.4	3.4	nt	91.7*
O=C1Nc2ccccc2/C1=N/N=C/c1ccc(-c2ccc([N+](=O)[O-])cc2)o1	nt	nt	-11.1	5.6	0.272	6.0
C=CCOC(=O)C(C#N)c1nc2ccccc2nc1N1CCN(Cc2ccccc2)CC1 (centres undefined)	62.8	72.1	-21.2	0.8	-1.52	50.7*
O=C(Cn1nc(C(=O)O)c2ccccc2c1=O)Nc1ccc2c(c1)C(=O)c1ccccc1C2=O	nt	nt	nt	10.1	nt	nt
SMILES	PTEN del growth	HCT116 bCat-KO	INS promoter inh	p97 inhibitor	ROMK primary	Lmaj promast
O=C(CCC(=O)OCC(=O)c1ccc([N+](=O)[O-])cc1)NC1CCCCC1	88.7	91.1	8.1	2.8	nt	76.5*
O=C(c1ccc(Cl)c(S(=O)(=O)N2CCCCCC2)c1)N1CCN(c2ccccc2O)CC1	nt	nt	0.0	3.9	-0.0209	29.7
NC(=O)CSc1nc2scc(-c3ccco3)c2c(=O)n1-c1ccccc1	100.5	88.3	7.1	14.6*	nt	8.8
Oc1c(C(Nc2nccs2)c2ccc(C(F)(F)F)cc2)ccc2cccnc12 (centres undefined)	nt	nt	nt	5.2	1.11	99.9*
CCOC(=O)c1c(NC(=O)c2ccc(-n3cnnn3)cc2)sc2c1CCCC2	4.6	3.4*	-56.2	4.8	-0.243	-0.1
Cc1ccc(N2C(=O)c3ccc(C(=O)N4CCN(Cc5ccccc5)CC4)cc3C2=O)cc1	nt	nt	nt	2.5	nt	nt
CCn1c(=NC(=O)c2ccc(S(=O)(=O)N(C)C)cc2)sc2cccc(OC)c21	nt	nt	nt	3.1	0.209	70.5*
C=CCCC(=O)Nc1nc(C)c(-c2csc(Nc3cc(OC)ccc3OC)n2)s1	25.7	24.9	-15.6	4.9	nt	18.7
CC(C)CCn1c(=O)c2ccccc2n2c(CN3C(=O)NC4(CCC(C)CC4)C3=O)nnc12 (centres undefined)	82.7	90.3	15.2	-0.4	4.03*	-0.6
O=C(NNC(=O)c1cc2cc(Br)ccc2oc1=O)c1ccc(O)cc1	nt	nt	nt	14.7*	0.73	26.1
CCOC(=O)c1c(NC(=O)C2CCCN(S(=O)(=O)c3ccc(C)cc3)C2)sc2c1CCCC2 (centres undefined)	63.5	41.9	-71.0	1.5	nt	5.9
CC(=O)N1CCN(CC(=O)Nc2cc(S(=O)(=O)N3CCOCC3)ccc2C)CC1	nt	nt	nt	3.7	-0.468	-11.0
CC(C)c1ccc(CNC(=O)CCc2ccccc2)cc1	nt	nt	nt	1.3	-0.0644	-4.2
O=C(O)c1ccccc1N/C=C\[N+](=O)[O-]	nt	nt	nt	1.4	0.282	-4.4
Cc1cccc2cc(/C=C3\N=C(c4ccccc4)OC3=O)c(N3CCOCC3)nc12	100.2	98.2	nt	-2.6	-5*	-1.2
CC(c1ccccc1)C(Cc1nc2ccccc2[nH]1)c1nc2ccccc2[nH]1 (centres undefined)	nt	nt	nt	6.8	-0.446	95.0*
Cc1ccc(C)c(OCC(=O)N2CCOCC2)c1	97.6	91.0	88.6*	1.7	nt	-1.2
CCCc1nc2oc3c(=O)[nH]cnc3c2c2c1CCCC2	95.0	96.4	-57.1	2.5	-0.604	3.1
Cc1ccc(N(C)C(=O)N2CCN(S(=O)(=O)c3c(C)cc(C)cc3C)CC2)cc1	nt	72.2	-62.9	-7.7	-1.99	97.6*
COc1ccccc1NC(=O)Cn1nnc(-c2ccccc2NC(=O)c2cc3ccccc3oc2=O)n1	89.9	88.3	nt	2.3	0.00841	100.5*
Cc1ccc(C(=O)COc2cc(C)nc3nncn23)cc1	nt	nt	nt	4.0	-1.1	nt
O=S(=O)(c1ccc(-c2nnc(SCc3nnc(-c4ccccc4)o3)o2)cc1)N1CCCC1	89.2	86.1	7.1	1.6	1.01	99.8*
OCC1(Cc2ccc(Cl)cc2)CCN(Cc2ccccc2F)CC1	nt	nt	nt	-0.2	-0.0297	57.1*
O=C(NCc1ccccc1Cl)c1ccc(S(=O)(=O)Nc2cccc(C(F)(F)F)c2)cc1	89.7	85.8	-16.9	2.8	-1.61	61.1*

Bioassay records (PubChem BioAssay)
